# In PubChem BioAssay (EPA / NIEHS):
# Values joined by “and” are separate entries in the source; they are usually repeats but may differ in a detail not shown here. Equal values may be shown once. Active and inactive are the calls of the source. Rule for the calls: active = hit-call score of the fitted dose curve at least 0.9, where 1 is the maximum; inactive = score below 0.9.
# Read-out: Plasminogen activator inhibitor-1 (PAI1), SERPINE1 (gene 5054)
# Assay: BSK_BE3C_PAI1: BioMAP Diversity Plus: BE3C Assay for Plasminogen activator inhibitor-1 (PAI1) Biomarker Activity (AID 2283037)
# Conditions: primary human bronchial epithelial cells; actives raise or lower the signal
# Protocol: BSK_BE3C is a cell-based, multiplexed-readout assay that uses bronchial epithelial cell, a human lung primary cell, with measurements taken at 24 hours after chemical dosing in a 96-well plate.BSK_BE3C_PAI1 is an assay component measured in the BSK_BE3C assay. It measures PAI-1 antibody related to regulation of gene expression using ELISA technology.Data from the assay component BSK_BE3C_PAI1 was analyzed into 1 assay endpoint. This assay endpoint, BSK_BE3C_PAI1, was analyzed with bidirectional fitting relative to DMSO as the negative control and baseline of activity. Using a type of binding reporter, gain or loss-of-signal activity can be used to understand changes in the signaling as they relate to the gene SERPINE1. Furthermore, this assay endpoint can be referred to as a primary readout, because this assay has produced multiple assay endpoints where this one serves a signaling function. To generalize the intended target to other relatable targets, this assay endpoint is annotated to the cytokine intended target family, where the subfamily is plasmogen activator inhibitor.
# The levels of cell surface (or secreted, indicated by the prefix "s") biomarker endpoints were measured by ELISA. Overt cytotoxicity to cells in confluent adherent cultures (all systems other than the BT system) was assessed by measuring total protein levels using sulforhodamine B (SRB) staining in parallel cultures at the time of biomarker measurements, indicated as SRB endpoints. For proliferation assays for adherent cell types, individual cell types are cultured at sub-confluence and relative cell numbers quantified by SRB staining at time points optimized for each system (48 h: 3C and CASM3C systems; 72 h: BT and HDF3CGF systems; 96 h: SAg system). SRB was performed by staining cells with 0.1% SRB after fixation with 10% TCA and reading wells at 560 nm.Viability and proliferation of PBMC (T cells) was quantified by Alamar Blue reduction for the SAg and BT systems. For PBMC viability (referred to as PBMC Cytotoxicity within the assay endpoint names), cells were plated (75,000/well in a 96-well plate) and then chemical samples added for 1 h before addition of activators, SEB and TSST-1 (20 ng/mL final concentration each). Cells were incubated for 90 h. Then, Alamar Blue (20 uL/well) (Invitrogen, Cat DAL1100) was added for 6 h, and the plates were read with a fluorescence microplate reader at 546/580 nm (excitation/emission). For PBMC proliferation, cells were plated and activated as above but incubated for only 16 h prior to addition of Alamar Blue. Plates were read after 6 h.
SMILES,outcome,AC50
N#[N+]c1ccc2c(S(=O)(=O)[O-])cccc2c1O,inactive,
COCc1c(C(C)C)nc(C(C)C)c(/C=C/[C@@H](O)C[C@@H](O)CC(=O)O)c1-c1ccc(F)cc1,inactive,
C=CCOc1c(Br)cc(Br)cc1Br,,20 µM (active)
CCOC(=O)c1ccccc1C(=C1C=C(Br)C(=O)C(Br)=C1)c1cc(Br)c(O)c(Br)c1,,2.48 µM (active)
O=Nc1ccc(O)cc1,inactive,
c1ccc(-c2ccccn2)nc1,inactive,
CCCCCCCCc1ccc(Nc2ccc(CCCCCCCC)cc2)cc1,inactive,
CCO[Si](CCCN=C=O)(OCC)OCC,inactive,
CCCCNc1ccc(NCCCC)c2c1C(=O)c1ccccc1C2=O,inactive,
C=CCOCC(O)CCl (stereo unspecified),inactive,
C=C[Si](OC(C)=O)(OC(C)=O)OC(C)=O,inactive,
C/C=C\C/C=C/CCCCCCCCOC(C)=O,inactive,
CN1C(=O)N(C)C(O)C1O (stereo unspecified),inactive,
CC(C)(c1cc(Br)c(OCCO)c(Br)c1)c1cc(Br)c(OCCO)c(Br)c1,inactive,
C#CC1(O)CC[C@H]2[C@@H]3CCC4=CCCC[C@@H]4[C@H]3CC[C@@]21C (stereo partly specified),inactive,
O=C(Nc1ccccc1SSc1ccccc1NC(=O)c1ccccc1)c1ccccc1,inactive,
O=c1c2ccccc2oc2ccccc12,inactive,
S=C(NC1CCCCC1)NC1CCCCC1,inactive,

SMILES,outcome,AC50
O=C1CCCN1CCO,inactive,
CO[Si](OC)(OC)c1ccccc1,inactive,
c1ccc2c(c1)ccc1ncccc12,inactive,
CCCCC/C=C\C/C=C\CCCCCCCC(=O)OC,inactive,
CCO[Si](C)(OCC)OCC,inactive,
CC1OC1C1CCC2(C)OC2C1 (stereo unspecified),inactive,
CCCCCCCCCCCCCCCC[N+](C)(C)CC,,10.4 µM (active)
CC(C)C(=O)C(C)C,inactive,
CCCCC(CC)COC(=O)c1ccccc1O (stereo unspecified),inactive,
Nc1ccc(N)c(Cl)c1,,3.32 µM (active) and 2.4 µM (active)
c1ccc2c(c1)ccc1cc3c(ccc4ccccc43)cc12,inactive,
C=CC(=O)OCC(Br)CBr (stereo unspecified),inactive,
C=CC=CC=CCCCCC,inactive,
CCCCC(CC)COCC1CO1 (stereo unspecified),inactive,
CCOc1nc(F)cc2nc(S(=O)(=O)Nc3c(Cl)cccc3C(=O)OC)nn12,inactive,
COc1ccc2nc(N)sc2c1,inactive,
O=C(c1ccc(O)cc1)c1ccc(O)cc1O,,13.2 µM (active) and 12.6 µM (active)
O=C(Cl)c1cc(C(=O)Cl)cc(C(=O)Cl)c1,,26.7 µM (active)
